Assay results as given in PubChem BioAssay (NCI).
The panel holds about 83,000 compounds, 20% with a hit somewhere; the sample as a whole holds those more often.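 In brief: 96-well plates, 48 h treatment, single concentration, percent growth endpoint.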 A number with no mark means an inactive call. Active and inactive are the calls of the source. How the source made its calls: active means growth percent below 10; inactive means the rest.

Legend:
Test in all cases: NCI-60 one-dose screen, 48 h (100 = growth as untreated, 0 = no growth, -100 = all killed)
SK-MEL-2 melanoma = settings: 10 µM unless noted
EKVX NSCLC = settings: 10 µM unless noted
SN12C renal = settings: 10 µM unless noted
UO-31 renal = settings: 10 µM unless noted
TK-10 renal = settings: 10 µM unless noted
ACHN renal = settings: 10 µM unless noted
CAKI-1 renal = settings: 10 µM unless noted
CCRF-CEM leukemia = settings: 10 µM unless noted
RPMI-8226 leukemia = settings: 10 µM
OVCAR-8 ovarian = settings: 10 µM unless noted
OVCAR-5 ovarian = settings: 10 µM unless noted
IGROV1 ovarian = settings: 10 µM unless noted
OVCAR-3 ovarian = settings: 10 µM unless noted
HS 578T breast = settings: 10 µM unless noted
NCI/ADR-RES ovarian = settings: 10 µM unless noted
A498 renal = settings: 10 µM unless noted
MOLT-4 leukemia = settings: 10 µM unless noted
SR leukemia = settings: 10 µM unless noted
OVCAR-4 ovarian = settings: 10 µM unless noted
SK-OV-3 ovarian = settings: 10 µM

Structure (SMILES) | growth (SK-MEL-2 melanoma) | growth (EKVX NSCLC) [%] | growth (SN12C renal) | growth (UO-31 renal) | growth (TK-10 renal) [%] | growth (ACHN renal) [%] | growth (CAKI-1 renal) | growth (CCRF-CEM leukemia) [%] | growth (RPMI-8226 leukemia) | growth (OVCAR-8 ovarian) | growth (OVCAR-5 ovarian) [%] | growth (IGROV1 ovarian) | growth (OVCAR-3 ovarian) [%] | growth (HS 578T breast) | growth (NCI/ADR-RES ovarian) [%] | growth (A498 renal) | growth (MOLT-4 leukemia) | growth (SR leukemia) | growth (OVCAR-4 ovarian) | growth (SK-OV-3 ovarian) [%]
O=c1oc2ccccc2cc1-c1csc(N=Nc2c(O)[nH]c3ccc(Cl)cc23)n1 | 107% | 103 | 100% | 98.2% | 106 | 101 | 94.9% | 94.2 | 105% | 96.3% | 96.2 | 107% | 107 | 105% | 105 |  |  |  |  | 
Clc1ccc(Nc2ccnc(N3CCN(c4ccnc5cc(Cl)ccc45)CC3)n2)cc1 | 73.7% |  | 51.4% | -8.75% (active) | 60.9 | 41.9 | 34.8% | 38.4 | 34.5% | 61.4% | 70.6 | -4.05% (active) | 35.5 | 49.1% |  | -1.58% (active) | 31.9% | 37.2% | 41.9% | 62.5
c1ccc(-c2n(Cc3ccc4ccccc4n3)c3ccccc3[n+]2Cc2ccc3ccccc3n2)cc1 | -20.7% (active) | 13.5 | 2.63% (active) |  |  | 34.2 | -17.6% (active) | 12.5 |  | 7.66% (active) | 12.8 | -34.3% (active) |  | 2.04% (active) | 73.4 | -16.4% (active) | -16.9% (active) | -19.1% (active) | 7.64% (active) | 
COc1nc2c(cc1S(=O)(=O)c1ccccc1)CCc1c-2cnn1-c1cccc(Cl)c1 | 88.9% |  | 77.4% | -15.6% (active) | 94.2 | 68.3 | 63.5% | 70.4 | 56.6% | 81.8% | 80.1 | 94.9% | 93.7 | 102% | 89.7 | 54.6% | 66.1% | 47.4% | 87% | 83.2
CCCCC(CCCC)(S(=O)(=O)CC)S(=O)(=O)CC | 108% |  | 102% | 84.6% | 99.2 | 105 | 93.6% | 91.5 | 90.8% | 102% | 103 | 104% | 105 | 104% | 102 | 88.7% | 93.6% | 92.3% | 110% | 105
COc1cccc(-c2ccc3c(c2)C2CCN(Cc4ccccc4)C3C2)c1 (centres undefined) | 61.5% |  | 90.4% | 51.6% | 92.4 | 93.2 | 78.4% | 63.8 | 59.4% | 85% | 84.4 | 59.9% | 72.2 | 90% | 68.8 | 65% | 68.8% | 18.4% | 86.5% | 71.1
COc1ccc(-c2c3c(N)c4c(nc3nc3c2c(C)nn3-c2ccccc2)CCCC4)cc1 | 101% |  | 93.4% | 68.9% | 86.8 | 77.4 | 83.9% | 23.2 | -37.5% (active) | 83.1% | 90.1 | 90.1% | 88.8 | 92.5% | 86.6 | 78.7% | 23.6% | -25.8% (active) | 45.1% | 103
CS(=O)(=O)Nc1cccc(C(=O)NCc2ccc(N3CCOCC3)cc2)c1 | 96.7% |  | 107% | 93% | 93.3 | 115 | 101% | 99.8 | 99.7% | 104% | 107 | 114% | 108 | 104% | 111 | 94% | 93.2% | 93.3% | 107% | 107
C=C(C)COC(=O)c1ccccc1C(=O)OCC1(C)CO1 (centres undefined) | 97.5% | 103 | 95.9% |  | 102 | 105 | 96.6% | 97.2 | 110% | 95.6% | 96.8 |  | 108 | 104% | 101 | 108% | 99.7% |  |  | 110
